# Results reported in PubChem BioAssay AID1259415 (National Center for Advancing Translational Sciences (NCATS), 2018).
# Out of some 410,000 compounds screened, about 18,000 (4.4%) were called active. Another 7% or so got no clear call; they are omitted. Only a selection was taken, and actives are over-represented in it overall. Unmarked numbers belong to inactive results. No stated cut-off is given here; in the data, active means activity change below about -60%; inconclusive means no clear call, values can overlap the other calls; inactive means above about -39%.
# Assay: qHTS Assay for inhibitors of the human cytomegalovirus (HCMV)
# Conditions: HFF cells, HCMV-luciferase reporter, 72 h; at 57.5 µM; stronger effect = lower value
# Excerpt: NCGC Assay Overview: Infection with human cytomegalovirus (HCMV) continues to pose significant threats for pregnant women and immunocompromised hosts. HCMV causes serious morbidity and mortality in transplant recipients, and congenital HCMV is the leading infectious cause of mental retardation and deafness in children. In the 1990s, the annual costs associated with the disease burden of congenital CMV were estimated at around $2 billion. A HCMV vaccine is not available yet and HCMV therapies result in intolerable side effects and emergence of drug resistant viruses. […] Towards this goal we have developed and characterized a luciferase HCMV reporter that was initially used in 96 well plates and then optimized to 1536-well plates for utilization in screening of the MLSMR collection, the NGCG diversity collection and the NCGC Pharmaceutical Collection of approved and investigational drugs.
# NCGC Assay Protocol Summary:
# This is a cell-based assay for HCMV inhibition in HFFs cells. The screening used 2 compound doses and the HCMV-luciferase at MOI of 1 PFU/cell. Cells were treated and infected with HCMV. At 72 h post infection cell lysates were collected and luciferase activity was determined using the Glomax-Multi + Detection System (Promega, Madison, WI). Data were normalized to the controls for basal activity (buffer only) and known HCMV inhibitors Salinmoycin.
# 1536-well assay protocol for the assay:
# (1) Add 3 ul CMV/HFF cell culture. 1000 cells/well in DMEM nirmal media.
# (2) Incubate 16 hr at 37C.
# (3) Add 23 nl control compound, 10uM of Salinomycin.
# (4) Add 23 nl compounds in DMSO solution.
# (5) Add 3 ul CMV suspension. Final 1 puf/ul, Virus stock 2000pfu/ul
# (6) Incubate 72 hrs at 37C.
# (7) Add 4 ul OneGlo Luc Reagent.
# (8) Incubate 5 min at room temperature.
# On the % scale 0 is the no-effect control and ±100 the full control effect.
row,Compound,"activity change, negative = inhibition"
1,Cc1ccc(Cc2cnc(NC(=O)/C(C#N)=C/c3ccc(-c4cccc([N+](=O)[O-])c4)o3)s2)cc1,-61.6% (active)
2,CCC(=O)N1N=C(c2ccc(OC)cc2)CC1c1cn(-c2ccccc2)nc1-c1cccs1 (stereo not drawn),-16.7%
3,Oc1ccc(N2CCN(C(=S)NCc3ccccc3)CC2)cc1,-63.6% (active)
4,O=C(Oc1cccc(C(=S)N2CCOCC2)c1)c1cccc(Cl)c1,-4.94%
5,CCN1/C(=C/C(=S)Nc2ccccc2)Sc2ccccc21,-90.8% (active)
6,Cc1cc(C)c2oc(C(=O)Nc3ccc(S(=O)(=O)N4CCCCCC4)cc3)cc(=O)c2c1,-9.78%
7,CCN1C(=O)C(C(=O)NC(C)c2ccccc2)C2CC1(C)Oc1ccccc12 (stereo not drawn),-37%
8,O=C(CSc1nc(-c2cccc(F)c2)[nH]c1-c1ccccc1)Nc1ccc2c(c1)OCO2,-87.5% (active)
9,O=C(O)CC(SCC(=O)Nc1ccc(Br)cc1)C(=O)O (stereo not drawn),-19%
10,Cc1ccc(O)c(NC(=S)NC(=O)COc2ccc(Br)cc2)c1,-97.8% (active)
11,O=C1Nc2cc(C(=O)N3CCC(N4CCCCC4)CC3)ccc2S/C1=C\c1ccccc1,-88% (active)
12,COc1ccc(C2=NC3(CCCCC3)N(CC(=O)Nc3ccc(C(C)C)cc3)C2=O)cc1,-14.7%
13,CCOC(=O)N/N=C/c1cccnc1,-60.5% (active)
14,CCOC(=O)CSC1=Nc2ccccc2C2=NC(CCC(=O)NCc3ccc(F)cc3)C(=O)N12 (stereo not drawn),-5.13%
15,Cc1cccc(NC(=O)Cn2nc(-c3ccc(Cl)cc3)c3ccccc3c2=O)c1,-6.04%
16,Cc1ccc(NC(=O)c2cn3c4c(ccc(Cl)c4c2=O)OC(C)C3)cc1C (stereo not drawn),0.532%
17,COc1ccc(C)cc1NC(=O)CN1c2cccc3cccc(c23)S1(=O)=O,-63.9% (active)
18,CC(Oc1ccc2ccccc2c1)C(=O)NNC(=S)NC(=O)c1ccco1 (stereo not drawn),-3.96%
19,CCOCCN(C=O)c1cccc(OC)c1,18%
20,Cc1ccc(O)c(-c2cc(C(=O)NCc3ccccc3)[nH]n2)c1,1.75%
21,Fc1ccc2nc(-c3ccccc3)nc(SCc3nnc(-c4ccccc4)o3)c2c1,1.64%
22,Cc1cc(C)c(C)c(S(=O)(=O)N[C@@H](C)C(=O)OC(C)C(=O)NC(N)=O)c1C (stereo partly drawn),-14.5%

row,Compound,"activity change, negative = inhibition"
1,COc1cccc(C(=O)N2CCC(n3nccc3NC(=O)C3CCOC3)CC2)c1 (stereo not drawn),-18.9%
2,CC(C)OP(=O)(OC(C)C)C(Nc1ccccc1)c1cccc([N+](=O)[O-])c1 (stereo not drawn),-30.9%
3,O=C(NCC(F)(F)F)c1ccc(S(=O)(=O)NCCc2ccc3c(c2)OCCO3)cc1,-6.01%
4,O=C(CN1CCCCCC1)Nc1ccc(Br)cc1Br,32.3%
5,CCOC(=O)c1c(NC(=O)COC(=O)c2ccc(S(=O)(=O)C(F)F)cc2)sc(C(=O)N(C)C)c1C,6.79%
6,COc1ccc(-c2nc3nc(C)cc(C)n3c2Nc2c(C)cccc2C)cc1,-8%
7,CCOc1cc2[nH]c(=O)n(Cc3ccc(C(=O)NCCN(CC)CC)cc3)c(=O)c2cc1OCC,-5.64%
8,CCN(C(=O)CSc1cccc[n+]1[O-])c1ccccc1,-32.1%
9,CCOc1ccc(Cl)cc1-c1cc(C(=O)NCc2cccs2)[nH]n1,8.26%
10,O=C(CSc1nc2c(c(=O)[nH]1)CN(Cc1ccc3c(c1)OCO3)CC2)Nc1cc(F)ccc1F,-1.41%
11,CCOC(=O)Cc1ccc(NC(=O)Nc2c[nH]c(=O)[nH]c2=O)cc1,8.88%
12,COC(=O)C1=C(c2ccccc2)c2ccccc2S(=O)(=O)N1CC(=O)Nc1ccccc1C(F)(F)F,-5.56%
13,COc1ccc(-c2nc(CS(=O)(=O)CC(=O)NCc3cccc(Br)c3)c(C)o2)cc1,5.73%
14,COc1cc2c(cc1NC(=O)CN1CCN(S(=O)(=O)c3ccc(F)cc3)CC1)oc1ccccc12,63.3%
15,COCCn1c(=S)[nH]c2cc(C(=O)NCCc3ccc(OC)c(OC)c3)ccc2c1=O,29.3%
16,COc1ccc(S(=O)(=O)N2CCCCC2)cc1NC(=O)COc1ccccc1,-25.1%
17,O=C(c1cccc(C(=O)N2CCN(c3ccc(F)cc3)CC2)c1)N1CCN(c2ccc(F)cc2)CC1,-88.8% (active)
18,O=C(Nc1cc(-c2nc3ccccc3o2)ccc1Cl)c1cc([N+](=O)[O-])ccc1N1CCOCC1,17.1%
19,CCOc1ccccc1NC(=O)CN1CCN(S(=O)(=O)c2ccc(Br)cc2)CC1,-1.48%
20,CS(=O)(=O)N1CCc2nc(-c3ccccc3)sc2C1,154%
21,COc1ccccc1C1C(C(=O)N2CCCCC2)=C(C)Nc2nc3ccccc3n21 (stereo not drawn),1.21%
22,Cc1ccc(Cl)cc1NC(=O)CSc1nc2ccccc2nc1Cc1ccccc1,36.7%

row,Compound,"activity change, negative = inhibition"
1,O=[N+]([O-])c1ccccc1-c1cc(-c2ccccc2[N+](=O)[O-])on1,24.9%
2,CCOc1cc(N2CCOCC2)c(OCC)cc1NC(=O)C1=NN(c2cccc(C)c2)C(=O)CC1,-25.4%
3,O=C(COc1ccc(S(=O)(=O)N2CCCC2)cc1[N+](=O)[O-])N1CCCCC1,-8.38%
4,CCCOc1ccc(N2C(=O)CC(N(CCc3ccc(S(N)(=O)=O)cc3)C(C)=O)C2=O)cc1 (stereo not drawn),29.6%
5,COc1ccc(CC(=O)Nc2nc(-c3ccc(F)c(F)c3)cs2)cc1OC,-78.6% (active)
6,CCCN(CC(=O)Nc1ccccc1C)C(=O)c1cc(=O)[nH]c2ccccc12,42.9%
7,Cc1cc(C)cc(Nc2ncnc3onc(-c4ccc(F)cc4)c23)c1,-23.4%
8,O=C(CSc1ncnc2scc(-c3ccccc3)c12)NCc1ccc2c(c1)OCO2,-73.8% (active)
9,CC(C)=CCc1ccc(O)c(=O)cc1C(C)C,-101% (active)
10,O=C(CSc1ccccc1F)NC1CCS(=O)(=O)C1 (stereo not drawn),-105% (active)
11,CC1CCCCN1CC(=O)N1CCCc2c1c(=O)oc1ccc(OCc3ccccc3)cc21 (stereo not drawn),-2.34%
12,CC(=O)Nc1ccc(Nc2nc3c(S(=O)(=O)c4ccc(C)c(C)c4)nnn3c3ccccc23)cc1,-35.4%
13,Cc1cc(C)c(NC(=O)CSc2nc3ccncc3[nH]2)c(C)c1,-3.75%
14,CCOC(=O)C1CCN(Cc2nnc(-c3cccc(Br)c3)o2)CC1,-20.4%
15,C/C(=N\NC(=O)C1(C)CC1(Br)Br)c1ccc(C)cc1C (stereo not drawn),2.84%
16,Cc1ccc(NC(=O)CN2c3ccccc3S(=O)(=O)c3ccccc32)cc1F,18.3%
17,COc1cc(OC)cc(C(=O)N[C@H](C(=O)OCC(=O)NC(C)c2ccccc2)C(C)C)c1 (stereo partly drawn),-6.95%
18,Cc1ccc(NC(=O)CN2C(=O)CC(C)Sc3ccccc32)c(C)c1 (stereo not drawn),-2.3%
19,COC(=O)c1cc(=O)n(-c2c(Cl)cc(C(F)(F)F)cc2Cl)[nH]1,31.8%
20,O=C1CCC(=O)N1CCC(=O)N(C(=O)NC1CCCCC1)C1CCCCC1,14.3%
21,CCCC12CN3CC(CCC)(CN(C1)C3c1c[nH]c3ccc(OC)cc13)C2=O (stereo not drawn),14%
22,CCN(CCCNC(=O)c1ccc2c(c1)NC(=O)CN2C)c1cccc(C)c1,-95.1% (active)

row,Compound,"activity change, negative = inhibition"
1,Cc1ccc(OCCn2c(CNc3ccccc3C)nc3ccccc32)cc1,38%
2,O=S(=O)(NCC(c1ccccc1)N1CCc2ccccc21)c1ccccc1 (stereo not drawn),1.26%
3,COc1ccc(CNC(=O)C2=Cc3cccc(OC)c3OC2)cc1OC,-2.4%
4,CC(C)Oc1ccc(NC(=O)c2cc3ccccc3o2)cc1,84.8%
5,COc1ccc(/C=N/n2c(C)cc(C)cc2=O)cc1,-24.9%
6,CCC(=O)N1CCc2cc(Br)c(S(=O)(=O)NCCN3CCCCC3CC)cc21 (stereo not drawn),-8.58%
7,COc1ccc(-c2cc(C(F)(F)F)n3nc(-c4ccccc4)cc3n2)cc1OC,-15.9%
8,COc1ccc(S(=O)(=O)NCC(c2ccc(N(C)C)cc2)N2CCc3ccccc32)cc1OC (stereo not drawn),34.1%
9,COc1ccc(Cl)cc1NC(=O)CCn1c(=O)c2cccn2c2ccccc21,4.3%
10,Cc1cc(C(=O)NC2CCCc3c2cnn3-c2cccc(C)c2C)c(C)o1 (stereo not drawn),-73.8% (active)
11,CCn1c(CSCc2c(Cl)cccc2Cl)n[nH]c1=S,-67.6% (active)
12,CC(C)C(=O)Nc1nnc(SCC(=O)N2C(C)CCCC2C)s1 (stereo not drawn),-28.8%
13,CC(=O)Nc1cc(-c2ccc(N3CCN(C)CC3)cc2)cn2c(-c3cccc(C(=O)N(C)C)c3)cnc12,8.54%
14,COc1ccc(NC(=O)c2ccc3nc(C(C)C)oc3c2)cc1OC,6.52%
15,O=C(NNC(=O)c1cccc(S(=O)(=O)Nc2ccc(Cl)cc2)c1)c1ccc(=O)[nH]c1,24%
16,COc1cccc(NC(=O)Cn2c(=O)cc(C)c3c(C)nn(-c4cccc(F)c4)c32)c1,2.05%
17,Cc1cccc(NC(=O)c2ccc(F)c(S(=O)(=O)N(C)C3CCCCC3)c2)c1,-81.6% (active)
18,CCN(CC)CCNC(=O)c1ccc(NC(=O)c2c(F)cccc2Cl)cc1,-23.1%
19,Cc1[nH]n(-c2cccc(Cl)c2)c(=O)c1-c1ccc(Cl)cc1,-66.9% (active)
20,Cc1ccccc1CNC(=O)c1ccc(NC(=O)N2CCCCc3ccccc32)cc1,-4.65%
21,CCOC(=O)c1ccc(NC(=O)c2ncn(-c3ccccc3)n2)cc1,43.5%
22,O=C(C[C@H]1C/C=C\C[C@@H](NC(=O)OCC2c3ccccc3-c3ccccc32)C(=O)O[C@@H](c2ccccc2)CNC1=O)N[C@H](CO)Cc1ccccc1,-86.9% (active)
